# In PubChem BioAssay (Tox21):
# Unmarked numbers belong to inactive results. Inconclusive results are not listed. Entries that show only a call come without a potency. Active and inactive are the calls of the source. Calls follow the shape of the dose curve; as a rule, active = well fitted curve in the direction sought with a large enough effect in the repeat runs; inconclusive = weak or mixed curves; inactive = no such curve, though single readings can be large; an effect the other way counts as inactive or inconclusive.
# Tests used:
# [1] = qHTS RealTime-Glo MT Cell Viability Assay in HEK293 cells - 16 hour (AID 1224872); also: nearly all actives have a fitted effect of over 50% in size; also: potency is read from the fitted curve at half-maximal effect; as to activity change, negative = cytotoxicity: top concentration of the series differs between compounds
# Procedure, shortened: (§1)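 Viability tracked continuously by luminescence as live cells reduce a prosubstrate for NanoLuc; HEK293 cells preincubated 5 h, compound-treated at 37 C, and read at 0, 8, 16, 24, 32 and 40 h.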
# [2] = qHTS RealTime-Glo MT Cell Viability Assay in HepG2 cells - 8 hour (AID 1224873); also: nearly all actives have a fitted effect of over 55% in size
# Procedure, shortened: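 HepG2 cells mixed with RealTime-Glo MT reagents (NanoLuc plus cell-permeant prosubstrate) were seeded at 600 cells/well, incubated 5 h at 37 C/5% CO2, then pinned with compounds in DMSO; nonlytic luminescence tracked viability during 40 h treatment.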
# [3] = qHTS RealTime-Glo MT Cell Viability Assay in HEK293 cells - 40 hour (AID 1224874); settings: RealTime-Glo luminescence; max response: active compounds read low; also: nearly all actives have a fitted effect of over 50% in size; also: potency is read from the fitted curve at half-maximal effect
# Procedure, shortened: (§2)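 Nonlytic bioluminescent viability monitoring. HEK293 at 600 cells/well with reagent; 5 h settle; compound transfer by pintool; plates held at 37 C and read at set time points.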
# [4] = A CellTox Green Cytotoxicity Assay to monitor cytotoxicity in HepG2 cells - 16 hour (AID 1224876); also: nearly all actives have a fitted effect of over 45% in size; also: potency is read from the fitted curve at half-maximal effect
# Procedure, shortened: (§3)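 Real-time, homogeneous cytotoxicity readout: dead-cell DNA staining by CellTox Green in HepG2 monolayers, fluorescence measured at timed intervals up to 40 h of continuous compound exposure.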
# [5] = qHTS RealTime-Glo MT Cell Viability Assay in HepG2 cells - 32 hour (AID 1224877); also: nearly all actives have a fitted effect of over 55% in size; also: potency is read from the fitted curve at half-maximal effect
# Procedure, shortened: (§4)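 Viability was tracked continuously by NanoLuc luminescence from prosubstrate reduced by living HepG2 cells, at successive time points over 40 h of compound exposure. Cells with reagent were preincubated 5 h at 37 °C before compound addition.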
# [6] = A CellTox Green Cytotoxicity Assay to monitor cytotoxicity in HepG2 cells - 24 hour (AID 1224878); also: nearly all actives have a fitted effect of over 45% in size
# Procedure, shortened: as §3
# [7] = A CellTox Green Cytotoxicity Assay to monitor cytotoxicity in HepG2 cells - 40 hour (AID 1224879); also: nearly all actives have a fitted effect of over 40% in size
# Procedure, shortened: as §3
# [8] = qHTS RealTime-Glo MT Cell Viability Assay in HEK293 cells - 0 hour (AID 1224880); also: top concentration of the series differs between compounds; nearly all actives have a fitted effect of over 45% in size
# Procedure, shortened: as §2
# [9] = A CellTox Green Cytotoxicity Assay to monitor cytotoxicity in HepG2 cells - 0 hour (AID 1224882); also: nearly all actives have a fitted effect of over 35% in size
# Procedure, shortened: as §3
# [10] = A CellTox Green Cytotoxicity Assay to monitor cytotoxicity in HepG2 cells - 32 hour (AID 1224883); also: nearly all actives have a fitted effect of over 50% in size
# Procedure, shortened: as §3
# [11] = qHTS RealTime-Glo MT Cell Viability Assay in HepG2 cells - 16 hour (AID 1224885); also: nearly all actives have a fitted effect of over 50% in size
# Procedure, shortened: as §4
# [12] = qHTS RealTime-Glo MT Cell Viability Assay in HEK293 cells - 24 hour (AID 1224886); also: nearly all actives have a fitted effect of over 50% in size; also: potency is read from the fitted curve at half-maximal effect; as to activity change, negative = cytotoxicity: top concentration of the series differs between compounds
# Procedure, shortened: as §1
# [13] = qHTS RealTime-Glo MT Cell Viability Assay in HEK293 cells - 8 hour (AID 1224887); also: nearly all actives have a fitted effect of over 50% in size; also: potency is read from the fitted curve at half-maximal effect; as to activity change, negative = cytotoxicity: top concentration of the series differs between compounds
# Procedure, shortened: as §2
# [14] = qHTS RealTime-Glo MT Cell Viability Assay in HepG2 cells - 0 hour (AID 1224889); also: nearly all actives have a fitted effect of over 50% in size
# Procedure, shortened: as §4
# [15] = A CellTox Green Cytotoxicity Assay to monitor cytotoxicity in HepG2 cells - 8 hour (AID 1224890); also: nearly all actives have a fitted effect of over 45% in size; also: potency is read from the fitted curve at half-maximal effect
# Procedure, shortened: as §3
# [16] = A CellTox Green Cytotoxicity Assay to monitor cytotoxicity in HEK293 cells - 8 hour (AID 1224884); also: nearly all actives have a fitted effect of over 35% in size
# Procedure, shortened: (§5)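 Cytotoxicity was tracked continuously in HEK293 cells by a DNA-binding dye excluded from viable cells. Compounds were transferred in DMSO 5 h after seeding; fluorescence was recorded at intervals up to 40 h.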
# [17] = A CellTox Green Cytotoxicity Assay to monitor cytotoxicity in HEK293 cells - 16 hour (AID 1224888); also: nearly all actives have a fitted effect of over 35% in size
# Procedure, shortened: as §5
# [18] = A CellTox Green Cytotoxicity Assay to monitor cytotoxicity in HEK293 cells - 24 hour (AID 1224875)
# Procedure, shortened: as §5
# [19] = A CellTox Green Cytotoxicity Assay to monitor cytotoxicity in HEK293 cells - 32 hour (AID 1224881); also: nearly all actives have a fitted effect of over 40% in size
# Procedure, shortened: as §5
# [20] = A CellTox Green Cytotoxicity Assay to monitor cytotoxicity in HEK293 cells - 40 hour (AID 1224871); also: nearly all actives have a fitted effect of over 45% in size
# Procedure, shortened: as §5
smiles,measurement,setting,value
CCCc1c2oc(C(=O)O)cc(=O)c2cc2c(=O)cc(C(=O)O)n(CC)c12,Potency,[1],inactive
same,outcome,[2],inactive
same,max response,[3],1.42%
same,Potency,[4],inactive
same,Potency,[5],inactive
same,Potency,[6],inactive
same,Potency,[7],inactive
same,outcome,[8],inactive
same,Potency,[9],inactive
same,Potency,[10],inactive
same,outcome,[11],inactive
same,Potency,[12],inactive
same,Potency,[13],inactive
same,Potency,[14],inactive
same,Potency,[15],inactive
ICCc1ccccc1,Potency,[1],inactive
same,outcome,[2],inactive
same,max response,[3],22.5%
same,Potency,[4],inactive
same,Potency,[5],12.1 µM (active)
same,Potency,[6],inactive
same,Potency,[7],inactive
same,outcome,[8],inactive
same,Potency,[9],inactive
same,Potency,[10],inactive
same,Potency,[16],inactive
same,outcome,[11],inactive
same,Potency,[12],inactive
same,Potency,[13],inactive
same,Potency,[17],inactive
same,Potency,[14],inactive
same,Potency,[15],inactive
CCC(=O)c1ccc2c(c1)N(CCCN(C)C)c1ccccc1S2,Potency,[1],10.7 µM (active)
same,outcome,[2],inactive
same,Potency,[3],19 µM (active)
same,Potency,[18],inactive
same,Potency,[5],inactive
same,outcome,[8],inactive
same,Potency,[19],inactive
same,Potency,[9],inactive
same,Potency,[16],inactive
same,Potency,[12],10.7 µM (active)
same,Potency,[13],9.52 µM (active)
same,Potency,[17],inactive
same,Potency,[15],inactive
COc1ccc(Nc2ccc(OC)cc2)cc1,Potency,[20],inactive
same,outcome,[2],inactive
same,Potency,[3],28.1 µM (active)
same,Potency,[18],inactive
same,Potency,[4],inactive
same,Potency,[5],inactive
same,Potency,[6],inactive
same,Potency,[7],inactive
same,Potency,[19],inactive
same,Potency,[9],inactive
same,Potency,[10],inactive
same,Potency,[16],inactive
same,outcome,[11],inactive
same,Potency,[13],14.1 µM (active)
same,Potency,[17],inactive
same,Potency,[14],inactive
same,Potency,[15],inactive
Cc1c(-c2ccccc2)oc2c(C(=O)OCCN3CCCCC3)cccc2c1=O,Potency,[20],inactive
same,outcome,[2],inactive
same,Potency,[18],inactive
same,Potency,[4],inactive
same,Potency,[5],inactive
same,Potency,[6],inactive
same,Potency,[7],inactive
same,outcome,[8],inactive
same,Potency,[19],inactive
same,Potency,[9],inactive
same,Potency,[10],inactive
same,Potency,[16],inactive
same,outcome,[11],inactive
same,Potency,[13],19 µM (active)
same,Potency,[17],inactive
same,Potency,[14],inactive
same,Potency,[15],inactive
CC(C)c1ccccc1,Potency,[1],inactive
same,outcome,[2],inactive
same,max response,[3],1.09%
same,Potency,[4],inactive
same,Potency,[5],inactive
same,Potency,[6],inactive
same,Potency,[7],inactive
same,outcome,[8],inactive
same,Potency,[19],inactive
same,Potency,[9],inactive
same,Potency,[10],inactive
same,Potency,[16],inactive
same,outcome,[11],inactive
same,Potency,[12],inactive
same,Potency,[13],inactive
same,Potency,[17],inactive
same,Potency,[14],inactive
same,Potency,[15],inactive
COc1cc2c(cc1N)oc1ccccc12,Potency,[20],inactive
same,outcome,[2],inactive
same,Potency,[18],inactive
same,Potency,[4],inactive
same,Potency,[5],inactive
same,Potency,[6],inactive
same,Potency,[7],inactive
same,outcome,[8],inactive
same,Potency,[19],inactive
same,Potency,[9],inactive
same,Potency,[10],inactive
same,outcome,[11],inactive
same,Potency,[17],inactive
same,Potency,[14],inactive
same,Potency,[15],inactive
Cc1ccc(C(C)C)cc1O,Potency,[1],inactive
same,outcome,[2],inactive
same,max response,[3],-12%
same,Potency,[18],inactive
same,Potency,[5],inactive
same,outcome,[8],inactive
same,Potency,[9],inactive
same,Potency,[16],inactive
same,outcome,[11],inactive
same,Potency,[12],inactive
same,Potency,[13],inactive
same,Potency,[17],inactive
same,Potency,[14],inactive
COc1cc(Cl)ccc1Cl,Potency,[1],inactive
same,outcome,[2],inactive
same,max response,[3],-0.591%
same,Potency,[4],inactive
same,Potency,[5],inactive
same,Potency,[6],inactive
same,Potency,[7],inactive
same,outcome,[8],inactive
same,Potency,[9],inactive
same,Potency,[10],inactive
same,outcome,[11],inactive
same,Potency,[12],inactive
same,Potency,[13],inactive
same,Potency,[17],inactive
same,Potency,[14],inactive
same,Potency,[15],inactive
CC(=O)Oc1cc(C(C)C)c(OCCN(C)C)cc1C,Potency,[20],inactive
same,outcome,[2],inactive
same,Potency,[18],inactive
same,Potency,[4],inactive
same,Potency,[5],inactive
same,Potency,[6],inactive
same,Potency,[7],inactive
same,outcome,[8],inactive
same,Potency,[19],inactive
same,Potency,[9],inactive
same,Potency,[10],inactive
same,outcome,[11],inactive
same,Potency,[17],inactive
same,Potency,[14],inactive
same,Potency,[15],inactive
O=C(O)CN(CCN(CC(=O)O)CC(=O)O)CCN(CC(=O)O)CC(=O)O,cytotoxicity increase,[20],19.7% [at 15.8 µM]
same,"viability change, negative = cytotoxic",[2],-0.356% [at 15.8 µM]
same,activity change,[18],"15.9% [at 15.8 µM, active compounds read high]"
same,cytotoxicity increase,[4],29.9% [at 15.8 µM]
same,"activity change, negative = cytotoxic",[5],0.371% [at 15.8 µM]
same,cytotoxicity,[6],28.9% [at 15.8 µM]
same,cytotoxicity increase,[7],29.3% [at 15.8 µM]
same,"activity change, negative = cytotoxicity",[8],6.1% [at 15.8 µM]
same,cytotoxicity increase,[19],18.1% [at 15.8 µM]
same,cytotoxicity,[9],20.5% [at 15.8 µM]
same,cytotoxicity increase,[10],22% [at 15.8 µM]
same,"activity change, negative = cytotoxic",[11],-0.409% [at 15.8 µM]
same,activity change,[17],"12.4% [at 15.8 µM, active compounds read high]"
same,"activity change, negative = cytotoxicity",[14],-4.51% [at 15.8 µM]
same,cytotoxicity increase,[15],26.9% [at 15.8 µM]
CCOC(=O)COc1ccc2c(c1)CC(NCC(O)c1cccc(Cl)c1)CC2 (stereo unspecified),Potency,[1],inactive
same,outcome,[2],inactive
same,max response,[3],-17.8%
same,Potency,[4],44 µM (active)
same,Potency,[5],inactive
same,Potency,[9],inactive
same,outcome,[11],inactive
same,Potency,[12],inactive
same,Potency,[15],44 µM (active)
CC1(O)CSC(C)(O)CS1 (stereo unspecified),Potency,[20],inactive
same,outcome,[2],inactive
same,max response,[3],5.86%
same,Potency,[4],inactive
same,Potency,[5],inactive
same,Potency,[6],inactive
same,outcome,[8],inactive
same,Potency,[19],inactive
same,Potency,[9],inactive
same,Potency,[10],inactive
same,Potency,[16],inactive
same,outcome,[11],inactive
same,Potency,[12],inactive
same,Potency,[17],inactive
same,Potency,[14],inactive
same,Potency,[15],inactive
